For 39 molecules, Potency and activity, negative = cytotoxicity results are on record in PubChem BioAssay (Tox21).

Results filed as inconclusive are left out. A call without a number means that no potency is given here. A structure can be active in one record and inactive in another. Calls of active or inactive are those of the source. Calls follow the shape of the full dose curve. Positions of bridges follow the written chain, without caps; N, C: chain ends. Non-standard residues stand in square brackets, D forms with d. Residues, ends and D or L forms follow the SMILES beside them. hArg = N=C(N)NCCCC[C@H](N)C(=O)O; Mpa = O=C(O)CCS
Potency is read from the fitted curve at half-maximal effect.

This experiment can be described thus: qHTS assay for small molecules that induce genotoxicity in human embryonic kidney cells expressing luciferase-tagged ATAD5 - cell viability (AID 651634). Also: nearly all actives have a fitted effect of over 25% in size. As to conditions: HEK293T ATAD5-luc cells viability, CellTiter-Fluor, 15.5 h; series mostly up to 83.3 µM. The text has this: National Center for Advancing Translational Sciences [NCATS]
NIH Chemical Genomics Center [NCGC]
U.S. Environmental Protection Agency [EPA]
National Institutes of Environmental Health Sciences [NIEHS]
National Toxicology Program [NTP]
U.S. Food and Drug Administration [FDA]
Enhanced Level of Genome Instability Gene 1 (ELG1; human ATAD5) protein levels increase in response to various types of DNA damage. Using a luciferase reporter-gene tagged with ElG1, a cell-based assay [developed by Kyungjae Myung, NHGRI, NIH] was used to measure the induction of ATAD5 in human embryonic kidney cells (HEK293T). So, increase in luciferase activity can be used to identify the compounds that cause genetic stress. In addition to genotoxicity, these cells were also used to test for cytotoxicity by measuring the protease activity within live cells.
Tox21 Assay Protocol Summary:
For cytotoxicity screening, 2,000 cells in 5 uL/well were dispensed into white, solid-bottom 1536-well plates using a Multidrop Combi (Thermo Scientific) dispenser. Following transfer of 23 nL compound or DMSO vehicle by a pin tool, the plates were incubated 15.5 hr at 37C and 5% CO2. 1 ul CellTiter-Fluor reagent (Promega, Madison, WI) was then added to each plate and following 30 min incubation at 37C, fluorescence intensity was quantified on a ViewLux CCD-based plate reader.
With `C=CCCCC`, the Potency entry is “inactive”.
Take `C=C(C)C1CC=C(C)C(=O)C1` (stereo not given): the Potency result is “inactive”.
Consider `OC[C@@H](O)C(O)[C@@H](O)CO` (stereo not given in full), for which the Potency entry was “inactive”.
As to `COS(=O)(=O)O`, the Potency result is “inactive”.
In the case of `CC(=O)O[C@H]1C[C@@H]2CC[C@@]1(C)C2(C)C`, the Potency entry was “inactive”.
For `CCOCCOCC`, the Potency entry was “inactive”.
In the case of `CCCCCC/C=C/C(=O)OC`, the Potency result was “inactive”.
For `CC1CCc2c(N3CCC(O)CC3)c(F)cc3c(=O)c(C(=O)O)cn1c23` (stereo not given), the Potency result was “inactive”.
Same read-out and setting: in the case of `CC(=O)OC(C)=O` it was “inactive”; in that of `C=CC(=O)OCC1CCCO1` (stereo not given), “inactive”; in that of `COC(=O)c1cccc(Cl)c1`, “inactive”.
For the molecule `CC(C)CO`, the Potency result was “inactive”.
On to `CC(=O)C1C(=O)C=C(C)OC1=O` (stereo not given), for which the Potency result is “inactive”.
Turning to `CC(C)OC(=O)OCOP(=O)(CO[C@H](C)Cn1cnc2c(N)ncnc21)OCOC(=O)OC(C)C`, the Potency entry was “inactive”.
Consider `O=C(NCN1CCOCC1)c1cnccn1`, for which the Potency entry is “inactive”.
In the case of `CC(=O)O[Si](C)(OC(C)=O)OC(C)=O`, the Potency result was “inactive”.
The same measure, in the same setting: in the case of `OCCN1CCOCC1` it was “inactive”; in that of `O=C(Cn1ccnc1[N+](=O)[O-])NCc1ccccc1`, “inactive”.
Consider `O=S(=O)(O)c1ccc2c(N=Nc3ccc(S(=O)(=O)O)c4ccccc34)c(O)c(S(=O)(=O)O)cc2c1`, for which the Potency was 13.3 µM (active) and the activity, negative = cytotoxicity was -17.7% [at 8.08 µM] (inactive).
As for `CC1=C(C(=O)O)N2C(=O)[C@@H](NC(=O)[C@H](N)c3ccccc3)[C@H]2SC1`, the Potency entry was “inactive”.
Regarding `NCCOCCN`, the Potency result is “inactive”.
With `CC1=C(C(=O)O)N2C(=O)[C@@H](NC(=O)[C@H](N)C3=CCC=CC3)[C@H]2SC1`, the Potency result is “inactive”.
Turning to `COC(=O)c1cc(Cl)cc(Cl)c1`, the Potency result is “inactive”.
The same measure, in the same setting: in the case of `Nc1nnnn1-c1ccccc1` it was “inactive”; in that of `C[C@H]1[C@@H](c2ccccc2)NC(=O)N1C`, “inactive”.
Consider `CC/C=C\CCOC(=O)c1ccccc1O`, for which the Potency entry is “inactive”.
Regarding `CCCc1ccc(O)cc1`, the Potency result was “inactive”.
As to `CC(C)(C)NC[C@H](O)COc1cccc2c1CCCC2=O`, the Potency entry is “inactive”.
For the molecule `CCCCCCC1(C)CCC(=O)O1` (stereo not given), the Potency entry was “inactive”.
Turning to `COP(=O)(O)OP(=O)(O)OC`, the Potency entry is “inactive”.
Still for that read-out and setting: in the case of `CCCCOC(=O)C(C)O` (stereo not given) it was “inactive”; in that of `CC(C)OC(=O)CCC(=O)OC(C)C`, “inactive”; in that of `COC(=O)CCCCC(=O)O`, “inactive”.
As for `O=C(O)c1cc2ccccc2nc1C(=O)O`, the Potency result was “inactive”.
As for `C=CCCCCCCCC`, the Potency entry was “inactive”.
Consider `NC(=O)[C@@H]1CSSCCC(=O)N[C@@H](CCCCN=C(N)N)C(=O)NCC(=O)N[C@@H](CC(=O)O)C(=O)N[C@@H](Cc2c[nH]c3ccccc23)C(=O)N2CCC[C@H]2C(=O)N1` ([Mpa][hArg]GDWPC-NH2; disulfide 1-7), for which the Potency result is “inactive”.
Take `Cc1ccc(C(C)NC(=O)[C@@H](NC(=O)OC(C)C)C(C)C)cc1` (stereo not given in full): the Potency result is “inactive”.
With `C=Cc1ccc(C(C)(C)C)cc1`, the Potency result was “inactive”.
The same measure, in the same setting: in the case of `N#Cc1cscn1` it was “inactive”.
